In PubChem BioAssay (NCI) one finds growth data, which are given here for nine compounds.

Test systems include NCI-H23 lung; NCI-H226 lung; NCI-H322M lung; HOP-62 NSCLC; NCI-H460 lung; HOP-92 NSCLC; NCI-H522 lung; A549/ATCC NSCLC; 786-0 renal; DU-145 prostate; K-562 leukemia; MALME-3M melanoma; MDA-MB-231 breast; RXF 393 renal; SF-268 CNS; SF-295 CNS; SF-539 CNS; UACC-257 melanoma.
Holding throughout (assay): NCI-60 one-dose screen, 48 h (100 = growth as untreated, 0 = no growth, -100 = all killed)
What all share (conditions): 10 µM unless noted

This is part of a sample that, as a whole, favours compounds with a hit. Of some 83,000 tested, about 20% had one in any assay.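 Plates (96-well) were seeded with cells, treated with compound at one concentration, and incubated for 48 hours before percent growth was determined.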 Values without a mark were called inactive. Calls of active or inactive are those of the source. How the source made its calls: active means growth percent below 10; inactive means the rest.

As to `Cn1ncc2c(Nc3ccc(Br)cc3)nc(Nc3ccc(Br)cc3)nc21`, the growth is 27.5% in the test with NCI-H23 lung; 62.1% in the test on NCI-H226 lung; 73% in the test on NCI-H322M lung; 23.8% with HOP-62 NSCLC; 8.2% (active) in the test with NCI-H460 lung; 7.66% (active) in the test on HOP-92 NSCLC. Moreover, the growth with NCI-H522 lung is 44.8%; with A549/ATCC NSCLC, 48.1%; with 786-0 renal it was -38.9% (active); in the test on DU-145 prostate it was 68.3%; in the test with K-562 leukemia, 11.4%; with MALME-3M melanoma, 55.4%. The growth is 17.7% with MDA-MB-231 breast; 64.1% with RXF 393 renal; 57.6% with SF-268 CNS; 40.2% with SF-295 CNS; 64.9% in the test on SF-539 CNS; 82.6% in the test on UACC-257 melanoma.

As to `Cl.Fc1c[c-]c(-c2ccccn2)c(F)c1.[Pt].c1ccc([PH+](c2ccccc2)c2ccccc2[PH+](c2ccccc2)c2ccccc2)cc1`, the growth was -84.6% (active) in the test on NCI-H23 lung; -70% (active) in the test on NCI-H226 lung; -99.4% (active) in the test on NCI-H322M lung; -62.2% (active) with HOP-62 NSCLC; -73.2% (active) in the test on NCI-H460 lung; -68% (active) with HOP-92 NSCLC. Also, the growth with NCI-H522 lung was -63% (active); with A549/ATCC NSCLC, -68.9% (active); in the test with 786-0 renal, -73.9% (active); with DU-145 prostate, -98.9% (active); in the test on K-562 leukemia it was 0.976% (active); in the test with MALME-3M melanoma, -83.8% (active). Besides, the growth was -93.3% (active) in the test on MDA-MB-231 breast; -86.8% (active) in the test on RXF 393 renal; -72.3% (active) in the test with SF-268 CNS; -90.8% (active) with SF-295 CNS; -93.6% (active) in the test on SF-539 CNS; -71.8% (active) in the test with UACC-257 melanoma.

Regarding `CCCCN1CCN(c2ccc3nc(-c4ccc5nc(-c6ccc(OCC)c(OCC)c6)[nH]c5c4)[nH]c3c2)CC1`, the growth is -55.9% (active) in the test with NCI-H23 lung; 16.2% in the test on NCI-H226 lung; 14.1% with NCI-H322M lung; -69.7% (active) in the test on HOP-62 NSCLC; -84.3% (active) in the test with NCI-H460 lung; 81.3% with HOP-92 NSCLC. Further, the growth in the test on NCI-H522 lung is -32.2% (active); in the test with A549/ATCC NSCLC, 37.7%; with 786-0 renal, -87.4% (active); with DU-145 prostate it was -86.2% (active); with K-562 leukemia, -37.1% (active); in the test with MALME-3M melanoma, 9.35% (active). The growth is -81.2% (active) in the test on MDA-MB-231 breast; -96.3% (active) in the test on RXF 393 renal; 51.6% in the test on SF-268 CNS; -67.8% (active) in the test on SF-295 CNS; -93.7% (active) in the test on SF-539 CNS; 29% in the test with UACC-257 melanoma.

`CS(=O)(=O)c1ccc(-c2[nH]c3ccc(F)cc3c2/C=N/NC(N)=S)cc1`: the growth in the test on NCI-H23 lung was 38.1%; with NCI-H226 lung it was 63.1%; in the test on NCI-H322M lung, 48.8%; in the test with HOP-62 NSCLC, 34.2%; in the test on NCI-H460 lung, 3.52% (active); in the test with HOP-92 NSCLC, 55.8%. Also, the growth was 5.14% (active) with NCI-H522 lung; 18.4% with A549/ATCC NSCLC; 40.3% in the test on 786-0 renal; 22.1% in the test on DU-145 prostate; 6.76% (active) in the test on K-562 leukemia; 55.9% in the test on MALME-3M melanoma. For the same compound, the growth is 13.7% with MDA-MB-231 breast; 1.16% (active) in the test on RXF 393 renal; 39.8% with SF-268 CNS; 13.9% with SF-295 CNS; -21.2% (active) with SF-539 CNS; 63.3% in the test with UACC-257 melanoma.

Take `CCN(CCO)CC(=O)c1cc(Cl)cc(Cl)c1Cl`: the growth with NCI-H23 lung was 96.6%; with NCI-H226 lung, 88.6%; in the test with NCI-H322M lung it was 101%; in the test on HOP-62 NSCLC it was 94.8%; in the test on NCI-H460 lung it was 105%; in the test with HOP-92 NSCLC it was 89.4%. The growth in the test on NCI-H522 lung was 67.6%; in the test on A549/ATCC NSCLC, 96.1%; with 786-0 renal it was 98.1%; in the test on DU-145 prostate, 103%; in the test with K-562 leukemia, 99.2%; in the test on MALME-3M melanoma, 98.2%. The growth in the test on MDA-MB-231 breast is 103%; in the test on RXF 393 renal it was 93.7%; with SF-268 CNS, 97.5%; with SF-295 CNS, 97.8%; in the test with SF-539 CNS, 104%; in the test on UACC-257 melanoma, 102%.

Consider `c1ccc2c(c1)nc(-n1ccnc1)c1nc3ccccc3n12`, for which the growth in the test on NCI-H23 lung was 65.8%; in the test with NCI-H226 lung, 65.7%; with NCI-H322M lung it was 71.9%; with HOP-62 NSCLC, 47.9%; in the test on NCI-H460 lung, 40.7%; in the test with HOP-92 NSCLC, 80.9%. For the same compound, the growth with NCI-H522 lung was 26.9%; with A549/ATCC NSCLC, 54.3%; with 786-0 renal it was 73.1%; in the test on DU-145 prostate, 76.9%; in the test on K-562 leukemia, 88.1%; with MALME-3M melanoma, 92.9%. Further, the growth was 72.3% in the test on MDA-MB-231 breast; 64.9% with RXF 393 renal; 37.9% with SF-268 CNS; 83.7% in the test on SF-295 CNS; 66% with SF-539 CNS; 82.3% in the test on UACC-257 melanoma.

On to `COc1cc(/C=C/C(=O)c2cccc(-n3cc(-c4ccccc4)[nH]c3=O)c2)cc(OC)c1OC`, for which the growth is -27.4% (active) in the test on NCI-H23 lung; 24.9% with NCI-H226 lung; 33% with NCI-H322M lung; 7.01% (active) in the test with HOP-62 NSCLC; -68.5% (active) in the test with NCI-H460 lung; 24.3% with HOP-92 NSCLC. Further, the growth with NCI-H522 lung is -64.5% (active); with A549/ATCC NSCLC, 27.1%; in the test with 786-0 renal, -63.4% (active); with DU-145 prostate, 7.58% (active); with K-562 leukemia, 5.48% (active); in the test with MALME-3M melanoma it was 2.69% (active). The growth in the test on MDA-MB-231 breast is 5.03% (active); with RXF 393 renal, -69.7% (active); in the test on SF-268 CNS, 17.7%; with SF-295 CNS, 51%; with SF-539 CNS, -88.8% (active); with UACC-257 melanoma, -13.2% (active).

`COc1ccc(-c2cc(-c3cc(OC)ccc3O)[nH]c(=O)c2C#N)cc1`: the growth was 59.1% with NCI-H23 lung; 73.8% in the test with NCI-H226 lung; 94.5% with NCI-H322M lung; 53.2% in the test on HOP-62 NSCLC; 41.6% in the test with NCI-H460 lung; 31.6% in the test on HOP-92 NSCLC. For the same compound, the growth is 15.4% in the test with NCI-H522 lung; 79.9% in the test with A549/ATCC NSCLC; 57.3% in the test on 786-0 renal; 79.8% in the test with DU-145 prostate; 23.7% in the test on K-562 leukemia; 60.7% in the test on MALME-3M melanoma. Besides, the growth with MDA-MB-231 breast is 45%; in the test with RXF 393 renal, 81.2%; in the test with SF-268 CNS, 61.3%; with SF-295 CNS it was 54%; in the test on SF-539 CNS it was 39.4%; in the test with UACC-257 melanoma it was 61%.

For the compound `COc1cc(C(=O)/C=C/c2c(C(F)(F)F)nc3ccccn23)cc(OC)c1OC`, the growth in the test with NCI-H23 lung was -50.3% (active); with NCI-H226 lung, -25.5% (active); with NCI-H322M lung, 8.14% (active); in the test with HOP-62 NSCLC, -26.9% (active); in the test on NCI-H460 lung, -44.4% (active); in the test on HOP-92 NSCLC, 2.54% (active). The growth with NCI-H522 lung is -51.4% (active); with A549/ATCC NSCLC, 9.73% (active); in the test with 786-0 renal, -60.9% (active); in the test with DU-145 prostate, -25.8% (active); with K-562 leukemia it was -9.61% (active); with MALME-3M melanoma, 7.53% (active). Also, the growth is 13.9% with MDA-MB-231 breast; -68.8% (active) in the test with RXF 393 renal; -36.1% (active) in the test on SF-268 CNS; -14.9% (active) in the test with SF-295 CNS; -92.8% (active) in the test with SF-539 CNS; -9.93% (active) with UACC-257 melanoma.
